Assay [1] concerns XIP peptide (Xip251-270) binding. The experiment in a line: XIP fragment 251-270 binding compounds – biochemical, small-molecule microarray, fluorescence 635/667 nm, 0.1 µg/mL protein, primary screen (AID 1182). The following applies: fluorescent protein binding, 635 nm, higher = more signal, called active from +8 up or from −8 down.
The next assay has as its system XIP peptide (Xip251-270). The experiment in a line: compounds binding XIP fragment 251-270 – biochemical, small-molecule microarray, fluorescence 635/667 nm, 0.5 µg/mL protein, primary screen (AID 1183). The note with it: fluorescence 635 nm, higher = more signal.
A short description of assay [2]: blood-stage malaria parasite viability loss – strain 3D7, DAPI fluorescence, 100 nL, primary screen (AID 1184).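 Also: parasites grown inside human red blood cells in medium with human serum.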 The following applies: P. falciparum 3D7 growth, 3 d, higher = more signal.
Assay [3] addresses Homeobox protein Hox-A13 (Mus musculus) (UniProt Q62424). The experiment in a line: disruptors of Hoxa13 oligonucleotide interaction – biochemical, fluorescence polarization, labeled oligonucleotide, primary screen (AID 1185). The following applies: Hoxa13:DNA binding, 15 min, higher = more signal, called active from +8 up or from −8 down. On the technique in general: Fluorescence polarisation rises when a labelled molecule tumbles more slowly, as on binding a larger partner.

Assay [4] is described as follows: blockers of DNA damage checkpoint Chk1 activation – imaging, HeLa, hydroxyurea, phospho-Chk1 antibody, percent positive cells, primary screen (AID 1186). The following applies: hydroxyurea-induced phospho-Chk1 immunofluorescence imaging, higher = more signal.
Assay [5] is described as follows: blockers of DNA damage checkpoint Chk1 activation – imaging, HeLa, hydroxyurea, phospho-Chk1 nuclear intensity, primary screen (AID 1187). The note with it: hydroxyurea-induced phospho-Chk1 immunofluorescence imaging, higher = more signal.

Here are results for 14 compounds from PubChem BioAssay.

Calls of active or inactive are those of the source. Unless noted, no rule for the calls is given here.

Chain of Homeobox protein Hox-A13 (Mus musculus) (Q62424 whole entry, looked up): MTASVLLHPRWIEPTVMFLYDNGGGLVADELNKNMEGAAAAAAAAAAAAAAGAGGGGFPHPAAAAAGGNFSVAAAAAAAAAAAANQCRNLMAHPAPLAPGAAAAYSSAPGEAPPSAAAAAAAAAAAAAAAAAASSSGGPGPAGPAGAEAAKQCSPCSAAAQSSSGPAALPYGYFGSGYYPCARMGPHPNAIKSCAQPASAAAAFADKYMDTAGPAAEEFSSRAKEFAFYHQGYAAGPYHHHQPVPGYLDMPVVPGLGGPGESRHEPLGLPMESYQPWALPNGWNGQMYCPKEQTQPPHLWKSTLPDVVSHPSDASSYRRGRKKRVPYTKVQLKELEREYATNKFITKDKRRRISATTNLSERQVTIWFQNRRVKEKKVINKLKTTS

Turning to `O=C1C2C=CC(C(O)c3ccc(Br)cc3)N(n3cnnc3)C2C(=O)N1Cc1ccccc1` (centres undefined), the composite z-score in assay [1] was 0.568 (inactive); in the assay with XIP peptide (Xip251-270), 0.76. For the same compound, the z-score in assay [2] was -0.084; in assay [3], 0.314 (inactive); in assay [4], -0.47 (inactive); in assay [5] it was -0.618 (inactive).
For the compound `C=CCOC(=O)[C@@H]1[C@H]2C(=O)O[C@H](c3ccccc3)[C@H](c3ccccc3)N2[C@H](c2ccc(OCCOC(=O)[C@H]3C[C@H]4C(=O)N[C@@H](CCCC[N+](C)(C)C)C(=O)N4[C@H]3c3cccc(OCCO)c3)cc2)[C@@]12C(=O)Nc1ccc(I)cc12`, the composite z-score was 1.31 (inactive) in assay [1] and 0.646 in the assay on XIP peptide (Xip251-270). The z-score in assay [2] was -1.82; in assay [3], 1.38 (inactive); in assay [4] it was -0.118 (inactive); in assay [5], -0.176 (inactive).
Turning to `C=CC[C@@]1(C(N)=O)N=C(c2ccc(OCCCO)cc2)O[C@@H]1c1ccccc1N=[N+]=[N-]`, the composite z-score is 0.868 (inactive) in assay [1] and 0.231 in the assay with XIP peptide (Xip251-270). Besides, the z-score was -1.73 in assay [2], -6.09 (inactive) in assay [3], -0.0626 (inactive) in assay [4] and 0.0164 (inactive) in assay [5].
Turning to `C=CCNC(=O)[C@H]1[C@@H]2C(=O)O[C@@H](c3ccccc3)[C@@H](c3ccccc3)N2[C@@H](c2ccc(O)cc2)[C@]12C(=O)Nc1ccc(C#Cc3ccc(OC)cc3)cc12`, the composite z-score in assay [1] was 0.292 (inactive); in the assay with XIP peptide (Xip251-270) it was 0.779. Moreover, the z-score in assay [2] is -0.785; in assay [3] it was -1.91 (inactive); in assay [4], 0.0407 (inactive); in assay [5], 0.277 (inactive).
`O=C1O[C@H](c2ccccc2)[C@H](c2ccccc2)N2[C@H]1[C@@H](C(=O)Nc1nc3ccccc3s1)[C@]1(C(=O)Nc3ccc(C#CC4=CCCCC4)cc31)[C@H]2c1ccc(OCCO)cc1`: the composite z-score in assay [1] was -0.172 (inactive); in the assay with XIP peptide (Xip251-270), 0.656. The z-score in assay [2] is -0.985; in assay [3] it was -11.7 (active); in assay [4] it was 0.0032 (inactive); in assay [5], -0.515 (inactive).
For the compound `COc1ccc(C#Cc2ccc3c(c2)[C@]2(C(=O)N3)[C@H](c3ccc(OCCO)cc3)N3[C@H](c4ccccc4)[C@H](c4ccccc4)OC(=O)[C@H]3[C@@H]2C(=O)Nc2nc3ccccc3s2)cc1`, the composite z-score is 0.353 (inactive) in assay [1] and 0.522 in the assay with XIP peptide (Xip251-270). Moreover, the z-score in assay [2] was -1.3; in assay [3] it was 3.34 (inactive); in assay [4] it was 0.141 (inactive); in assay [5], 0.315 (inactive).
For `O=C1O[C@@H](c2ccccc2)[C@@H](c2ccccc2)N2[C@@H](c3ccc(O)cc3)[C@]3(C(=O)Nc4ccccc43)[C@@H](C(=O)N3CCCCCCC3)[C@H]12`, the composite z-score in assay [1] is 3.19 (inactive); in the assay with XIP peptide (Xip251-270), 0.862. Further, the z-score was -1.54 in assay [2], 3.1 (inactive) in assay [3], 0.242 (inactive) in assay [4] and 0.883 (inactive) in assay [5].
For `C=CCN1C(=O)[C@]2(COC(c3ccc(OCCCO)cc3)=N2)Cc2ccccc21`, the composite z-score in assay [1] is 2.53 (inactive); with XIP peptide (Xip251-270), 0.797. The z-score was -2.19 in assay [2], -4.31 (inactive) in assay [3], -0.455 (inactive) in assay [4] and -0.398 (inactive) in assay [5].
Turning to `COCCOC(=O)N1C(=O)[C@@]2(c3cc(C#CC4(O)CCCCCC4)ccc31)[C@H](c1ccc(O)cc1)N1[C@H](c3ccccc3)[C@H](c3ccccc3)OC(=O)[C@H]1[C@@H]2C(=O)N1CCc2cc(OC)c(OC)cc2C1`, the composite z-score in assay [1] was -0.455 (inactive); with XIP peptide (Xip251-270) it was 0.839. Also, the z-score was 0.0635 in assay [2], -0.954 (inactive) in assay [3], -0.404 (inactive) in assay [4] and -0.466 (inactive) in assay [5].
With `CC(C)C(CO)N1C(=O)[C@@H]2[C@H]3C(=O)OCC=C[C@H]3OC23C=CCN(c2ccc4ccccc4c2)C(=O)[C@@H]13` (some centres undefined), the composite z-score in assay [1] was 0.0164 (inactive); in the assay on XIP peptide (Xip251-270) it was -0.525. The z-score was -0.279 in assay [2], -3.29 (inactive) in assay [3], 0.207 (inactive) in assay [4] and 0.426 (inactive) in assay [5].
In the case of `C=CCN1Cc2ccccc2C[C@]2(N=C(c3ccc(OCCCO)cc3)O[C@@H]2c2ccccc2)C1=O`, the composite z-score in assay [1] was 1.27 (inactive); in the assay on XIP peptide (Xip251-270), 0.824. Besides, the z-score in assay [2] is -2.31; in assay [3] it was -3.62 (inactive); in assay [4] it was -0.802 (inactive); in assay [5] it was -0.978 (inactive).
In the case of `CN1C(=O)C2C=CC(C(O)C=Cc3ccc([N+](=O)[O-])cc3)N(N3CCCCC3)C2C1=O` (centres undefined), the figures for the composite z-score (in assay [1]; in the assay on XIP peptide (Xip251-270)) were 0.62 (inactive) and 0.776, respectively. The z-score in assay [2] was 0.986; in assay [3] it was -4.74 (inactive); in assay [4] it was 0.579 (inactive); in assay [5], -0.157 (inactive).
`CC[C@@H]1C=C(C(=O)O)[C@H](c2ccc(C(C)C)cc2)N1S(=O)(=O)c1ccc(C)cc1`: the composite z-score is 0.719 (inactive) in assay [1] and 0.924 with XIP peptide (Xip251-270). Further, the z-score is -0.646 in assay [2], -5.17 (inactive) in assay [3], 0.122 (inactive) in assay [4] and -0.118 (inactive) in assay [5].
As to `COCCCNC(=O)[C@]1(Cc2ccccc2N=[N+]=[N-])N=C(c2ccc(OCCCO)cc2)O[C@@H]1c1ccccc1CN=[N+]=[N-]`, the composite z-score in assay [1] was 0.0423 (inactive); with XIP peptide (Xip251-270), 0.758. The z-score in assay [2] was -2.21; in assay [3], -0.242 (inactive); in assay [4], -0.659 (inactive); in assay [5], -0.443 (inactive).
